Outcome and AC50 data for 10 compounds are collected here from PubChem BioAssay (EPA / NIEHS).

Inconclusive results are not listed. Calls of active or inactive are those of the source. How the source made its calls: active means hit-call score of the fitted dose curve at least 0.9, where 1 is the maximum; inconclusive means response in the unintended direction; inactive means score below 0.9.

Chain of human Dopamine Transporter (DAT), SLC6A3 (gene 6531) (Q01959 whole entry, looked up): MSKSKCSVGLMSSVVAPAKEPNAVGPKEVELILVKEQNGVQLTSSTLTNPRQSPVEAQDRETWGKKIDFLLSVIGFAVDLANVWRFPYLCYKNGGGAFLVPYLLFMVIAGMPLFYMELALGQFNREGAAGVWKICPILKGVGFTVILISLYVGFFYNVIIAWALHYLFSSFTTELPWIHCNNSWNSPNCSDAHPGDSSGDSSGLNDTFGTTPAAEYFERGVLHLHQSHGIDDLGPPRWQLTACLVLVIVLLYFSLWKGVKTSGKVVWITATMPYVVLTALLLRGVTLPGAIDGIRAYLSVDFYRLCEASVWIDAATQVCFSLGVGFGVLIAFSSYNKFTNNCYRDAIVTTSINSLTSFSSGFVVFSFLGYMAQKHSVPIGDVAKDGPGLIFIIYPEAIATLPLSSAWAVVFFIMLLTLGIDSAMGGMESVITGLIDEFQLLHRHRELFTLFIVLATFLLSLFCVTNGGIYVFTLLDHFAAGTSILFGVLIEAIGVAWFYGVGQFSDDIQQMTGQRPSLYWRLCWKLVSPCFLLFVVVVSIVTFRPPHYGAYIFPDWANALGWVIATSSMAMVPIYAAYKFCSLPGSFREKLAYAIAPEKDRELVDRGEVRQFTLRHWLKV

In one test the test system is rat Norepinephrine Transporter (NET), gene 83511. In words: NVS_TR_rNET: NovaScreen (NVS) Transporter Assay for rat Norepinephrine Transporter (NET) (AID 2283373). A digest of the protocol: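 Rat forebrain membranes; radioligand binding measured by filter-based scintillation counting 1 hour after dosing. Loss of specific binding versus DMSO baseline scored; primary screen in duplicate at 25 uM, actives followed up in concentration series.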
As to `O=c1[nH]cnc2c1ncn2[C@H]1CC[C@@H](CO)O1`, the compound was called inactive.
Regarding `c1ccc(C(O[C@@H]2CCCN(CCc3ccc4c(c3)OCO4)C2)c2ccccc2)cc1`, the AC50 is 11.4 µM (active).
For the compound `CCn1nc(C)c2c1C(=O)NCC(c1ccc(O)cc1)=N2`, the result was inactive.

A further test addresses human Dopamine Transporter (DAT), SLC6A3 (gene 6531) (UniProt Q01959). Description: NVS_TR_hDAT: NovaScreen (NVS) Transporter Assay for human Dopamine Transporter (DAT) (AID 2283374).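 Further: activity means loss of bound radioligand signal relative to DMSO.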 A digest of the protocol: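 Cell-free radioligand displacement binding at human DAT, 1 h after dosing, with filtration and scintillation counting. Primary screen in duplicate at 25 uM, actives then in concentration series. Loss of bound signal versus DMSO scored.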
For the compound `CC(C)c1nnc2ccc(-c3ocnc3-c3cc(F)ccc3F)cn12`, the call was inactive.
As to `O=C(NO)C1(NS(=O)(=O)c2ccc(Oc3ccc(F)cc3)cc2)CCOCC1`, the AC50 was 8.77 µM (active).
For the compound `CC[C@H](C)C(=O)O[C@H]1C[C@H](O)C=C2C=C[C@H](C)[C@H](CC[C@@H](O)C[C@@H](O)CC(=O)O)[C@H]21`, the compound was called inactive.
Still for that read-out and setting: with `CCCCCCCCCC` the entry was “inactive”.
`CCCOc1ccc(S(=O)(=O)N2CCN(CC)CC2)cc1-c1nc2c(CC)n(Cc3ccccn3)nc2c(=O)[nH]1`: the AC50 is 25 µM (active).
The same measure, in the same setting: with `c1ccc(C(O[C@@H]2CCCN(CCc3ccc4c(c3)OCO4)C2)c2ccccc2)cc1` the figure was 0.063 µM (active).
As to `OCc1ccccc1`, the compound was classed as inactive.
The same measure, in the same setting: to `CCn1nc(C)c2c1C(=O)NCC(c1ccc(O)cc1)=N2` belongs “inactive”; to `OC(CCl)CCl`, “inactive”.

In general, AC50 refers to the midpoint of the concentration-response curve, whichever way the signal moves.
